# From publication PMC7862700, “An all-to-all approach to the identification of sequence-specific readers for epigenetic DNA modifications on cytosine”
# Experiments:
# Assay in all cases: DAPPL (digital affinity profiling via proximity ligation, sequencing); 10 mM Tris-HCl pH 7.5, 50 mM NaCl, 1 mM DTT, 4% glycerol, room temperature, 30 min; GST-TFs on glutathione beads, 16-mer random dsDNA library, 0.1% formaldehyde crosslink after washing; high values mean tight binding
# FLI1 = biological target: T1, FLI1 (Homo sapiens, UniProt Q01543 1-452); settings: protein: recombinant; tags: N-terminal GST; dsDNA, one strand shown
# T1 sequence: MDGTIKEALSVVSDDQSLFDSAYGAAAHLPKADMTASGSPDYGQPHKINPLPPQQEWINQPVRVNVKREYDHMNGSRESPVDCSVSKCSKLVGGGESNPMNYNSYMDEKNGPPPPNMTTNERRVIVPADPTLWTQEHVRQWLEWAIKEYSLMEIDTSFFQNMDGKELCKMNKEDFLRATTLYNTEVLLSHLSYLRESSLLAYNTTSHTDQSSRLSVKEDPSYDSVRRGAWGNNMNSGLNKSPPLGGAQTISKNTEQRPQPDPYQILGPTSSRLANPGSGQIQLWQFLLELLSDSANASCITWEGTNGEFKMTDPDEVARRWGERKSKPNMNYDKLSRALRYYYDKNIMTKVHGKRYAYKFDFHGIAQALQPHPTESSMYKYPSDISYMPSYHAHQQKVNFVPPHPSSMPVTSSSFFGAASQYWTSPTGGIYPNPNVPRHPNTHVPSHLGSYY
# How it was run: (§1)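 In yeast, human transcription factors were expressed with a GST fusion, then pulled down on glutathione beads and given DNA barcodes. Pooled with a tag-only sample, they were exposed to 200 nmole of a 16-mer random double-stranded DNA library (Tris/NaCl/DTT/glycerol buffer, room temperature, 30 min), washed, crosslinked with 0.1% formaldehyde, proximity-ligated using BsaI/T4 ligase for 1 h at 37 °C, PCR-amplified and read on an Illumina NextSeq500. Each hexamer's frequency of reads for a factor, divided by the matching frequency for the tag-only sample, gives the binding signal.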
# ELK1 = biological target: T2, ELK1 (Homo sapiens, UniProt P19419 1-428); settings: protein: recombinant; tags: N-terminal GST; dsDNA, one strand shown
# T2 sequence: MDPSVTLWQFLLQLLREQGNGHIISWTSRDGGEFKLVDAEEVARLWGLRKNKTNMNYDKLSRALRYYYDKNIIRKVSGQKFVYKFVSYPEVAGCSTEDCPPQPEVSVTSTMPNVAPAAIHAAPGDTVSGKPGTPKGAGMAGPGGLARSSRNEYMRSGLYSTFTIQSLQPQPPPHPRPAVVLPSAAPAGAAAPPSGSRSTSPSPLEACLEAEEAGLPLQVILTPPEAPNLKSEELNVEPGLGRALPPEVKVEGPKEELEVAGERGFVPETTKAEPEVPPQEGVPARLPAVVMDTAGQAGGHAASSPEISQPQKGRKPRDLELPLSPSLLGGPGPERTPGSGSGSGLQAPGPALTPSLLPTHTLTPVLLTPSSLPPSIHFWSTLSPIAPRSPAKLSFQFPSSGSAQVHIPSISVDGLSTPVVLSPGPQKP
# How it was run: as §1
# GABPA = biological target: T3, GABPA (Homo sapiens, UniProt Q06546 1-454); settings: protein: recombinant; tags: N-terminal GST; dsDNA, one strand shown
# T3 sequence: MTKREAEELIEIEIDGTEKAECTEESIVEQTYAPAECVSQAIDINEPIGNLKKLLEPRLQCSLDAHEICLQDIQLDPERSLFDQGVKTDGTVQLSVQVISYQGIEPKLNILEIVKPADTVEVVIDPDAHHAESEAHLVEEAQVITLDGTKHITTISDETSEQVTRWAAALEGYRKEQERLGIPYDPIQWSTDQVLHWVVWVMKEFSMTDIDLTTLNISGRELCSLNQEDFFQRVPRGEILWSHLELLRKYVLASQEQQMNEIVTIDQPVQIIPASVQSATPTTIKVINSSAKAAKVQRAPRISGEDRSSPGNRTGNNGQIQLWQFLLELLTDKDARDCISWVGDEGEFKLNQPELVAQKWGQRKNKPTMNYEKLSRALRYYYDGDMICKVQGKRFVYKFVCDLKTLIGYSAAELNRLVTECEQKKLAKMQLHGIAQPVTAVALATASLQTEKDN
# How it was run: as §1
# ERG = biological target: T4, ERG (Homo sapiens, UniProt P11308 1-479); settings: protein: recombinant; tags: N-terminal GST; dsDNA, one strand shown
# T4 sequence: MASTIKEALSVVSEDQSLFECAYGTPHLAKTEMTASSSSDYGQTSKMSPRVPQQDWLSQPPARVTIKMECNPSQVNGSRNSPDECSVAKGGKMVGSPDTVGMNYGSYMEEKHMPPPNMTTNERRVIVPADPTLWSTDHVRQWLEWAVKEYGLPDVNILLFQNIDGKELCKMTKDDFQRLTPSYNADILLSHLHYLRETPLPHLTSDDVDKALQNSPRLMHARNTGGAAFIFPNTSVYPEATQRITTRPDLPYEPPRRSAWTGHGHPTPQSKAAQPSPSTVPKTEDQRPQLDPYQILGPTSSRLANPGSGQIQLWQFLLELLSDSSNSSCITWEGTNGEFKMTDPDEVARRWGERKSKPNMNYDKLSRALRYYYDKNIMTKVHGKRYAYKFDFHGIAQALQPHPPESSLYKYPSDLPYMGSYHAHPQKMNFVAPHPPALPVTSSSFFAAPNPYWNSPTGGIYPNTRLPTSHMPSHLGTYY
# How it was run: as §1
# ELF1 = ELF1 (Homo sapiens, UniProt P32519 1-619); settings: protein: recombinant; tags: N-terminal GST; dsDNA, one strand shown
# ELF1, sequence (P32519 whole entry): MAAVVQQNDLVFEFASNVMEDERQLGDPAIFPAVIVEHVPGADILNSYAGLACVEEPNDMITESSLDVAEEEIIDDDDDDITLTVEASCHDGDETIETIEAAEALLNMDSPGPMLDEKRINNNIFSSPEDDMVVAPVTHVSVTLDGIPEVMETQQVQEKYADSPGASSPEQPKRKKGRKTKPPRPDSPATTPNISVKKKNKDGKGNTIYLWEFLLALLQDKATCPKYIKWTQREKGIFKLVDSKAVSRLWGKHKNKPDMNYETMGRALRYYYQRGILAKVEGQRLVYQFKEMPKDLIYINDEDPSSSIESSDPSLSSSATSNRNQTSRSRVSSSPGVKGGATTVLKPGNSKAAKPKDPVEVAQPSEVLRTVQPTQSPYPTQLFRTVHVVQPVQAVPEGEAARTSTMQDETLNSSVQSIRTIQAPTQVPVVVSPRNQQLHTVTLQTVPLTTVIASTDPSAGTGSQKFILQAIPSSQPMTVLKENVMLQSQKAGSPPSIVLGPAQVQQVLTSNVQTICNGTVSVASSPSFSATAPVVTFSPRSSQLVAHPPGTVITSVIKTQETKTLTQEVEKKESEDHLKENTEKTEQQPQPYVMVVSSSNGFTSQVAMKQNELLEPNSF
# How it was run: as §1
# EHF = biological target: T5, EHF (Homo sapiens, UniProt Q9NZC4 1-300); settings: protein: recombinant; tags: N-terminal GST; dsDNA, one strand shown
# T5 sequence: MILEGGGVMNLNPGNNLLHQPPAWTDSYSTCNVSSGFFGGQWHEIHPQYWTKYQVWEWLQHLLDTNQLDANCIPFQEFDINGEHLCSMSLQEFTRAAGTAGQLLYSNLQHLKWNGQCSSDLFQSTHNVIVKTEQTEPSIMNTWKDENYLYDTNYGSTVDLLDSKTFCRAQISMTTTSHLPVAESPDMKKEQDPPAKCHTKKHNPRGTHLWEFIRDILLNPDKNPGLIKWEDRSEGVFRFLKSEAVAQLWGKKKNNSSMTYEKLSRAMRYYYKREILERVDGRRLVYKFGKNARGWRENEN
# How it was run: as §1
# SPI1 = SPI1 (Homo sapiens, UniProt P17947 1-270); settings: protein: recombinant; tags: N-terminal GST; dsDNA, one strand shown
# How it was run: as §1
# SPIB = SPIB (Homo sapiens, UniProt Q01892 1-262); settings: protein: recombinant; tags: N-terminal GST; dsDNA, one strand shown
# SPIB, sequence (Q01892 whole entry): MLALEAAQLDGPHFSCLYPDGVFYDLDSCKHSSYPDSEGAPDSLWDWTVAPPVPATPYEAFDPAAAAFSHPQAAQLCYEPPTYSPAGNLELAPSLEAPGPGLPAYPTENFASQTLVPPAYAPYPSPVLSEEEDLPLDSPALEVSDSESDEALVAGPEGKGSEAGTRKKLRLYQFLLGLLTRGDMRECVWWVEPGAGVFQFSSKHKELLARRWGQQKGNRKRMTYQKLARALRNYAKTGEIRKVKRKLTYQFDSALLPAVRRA
# How it was run: as §1
# ELK3 = biological target: T6, ELK3 (Homo sapiens, UniProt P41970 1-407); settings: protein: recombinant; tags: N-terminal GST; dsDNA, one strand shown
# T6 sequence: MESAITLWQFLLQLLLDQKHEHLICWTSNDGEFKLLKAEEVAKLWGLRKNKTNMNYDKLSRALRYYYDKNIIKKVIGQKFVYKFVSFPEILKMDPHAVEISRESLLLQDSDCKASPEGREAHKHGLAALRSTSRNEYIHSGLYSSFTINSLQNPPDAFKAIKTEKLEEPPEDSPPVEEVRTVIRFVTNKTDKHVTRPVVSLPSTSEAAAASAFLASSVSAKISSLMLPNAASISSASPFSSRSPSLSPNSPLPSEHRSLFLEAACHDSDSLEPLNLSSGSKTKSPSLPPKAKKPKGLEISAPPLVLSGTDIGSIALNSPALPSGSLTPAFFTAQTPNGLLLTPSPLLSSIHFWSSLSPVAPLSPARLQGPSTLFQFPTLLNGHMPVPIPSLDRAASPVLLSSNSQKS
# How it was run: as §1
# FEV = biological target: T7, FEV (Homo sapiens, UniProt Q99581 1-238); settings: protein: recombinant; tags: N-terminal GST; dsDNA, one strand shown
# T7 sequence: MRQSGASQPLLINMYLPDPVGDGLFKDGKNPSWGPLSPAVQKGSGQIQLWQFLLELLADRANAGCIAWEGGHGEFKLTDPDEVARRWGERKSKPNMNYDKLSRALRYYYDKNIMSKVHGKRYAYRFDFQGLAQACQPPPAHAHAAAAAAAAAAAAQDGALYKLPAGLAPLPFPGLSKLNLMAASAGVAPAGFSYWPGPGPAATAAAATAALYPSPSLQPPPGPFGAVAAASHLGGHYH
# How it was run: as §1
# ETV5 = ETV5 (Homo sapiens, UniProt P41161 1-510); settings: protein: recombinant; tags: N-terminal GST; dsDNA, one strand shown
# ETV5, sequence (P41161 whole entry): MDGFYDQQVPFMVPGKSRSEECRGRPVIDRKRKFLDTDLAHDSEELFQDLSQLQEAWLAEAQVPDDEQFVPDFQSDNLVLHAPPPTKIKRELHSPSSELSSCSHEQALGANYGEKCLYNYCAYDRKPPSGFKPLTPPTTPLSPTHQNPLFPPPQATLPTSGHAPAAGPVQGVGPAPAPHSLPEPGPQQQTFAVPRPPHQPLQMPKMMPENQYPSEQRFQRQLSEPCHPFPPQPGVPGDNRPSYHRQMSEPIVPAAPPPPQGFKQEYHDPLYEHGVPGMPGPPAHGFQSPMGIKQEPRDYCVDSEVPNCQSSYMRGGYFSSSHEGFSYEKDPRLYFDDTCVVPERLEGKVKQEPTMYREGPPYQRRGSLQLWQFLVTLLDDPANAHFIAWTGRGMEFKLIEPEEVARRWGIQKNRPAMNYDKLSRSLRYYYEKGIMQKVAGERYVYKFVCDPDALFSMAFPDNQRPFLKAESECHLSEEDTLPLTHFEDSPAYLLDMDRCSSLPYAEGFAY
# How it was run: as §1
# HSF1 = HSF1 (Homo sapiens, UniProt Q00613 1-529); settings: protein: recombinant; tags: N-terminal GST; chain copies: 3; dsDNA, one strand shown
# HSF1, sequence (Q00613 whole entry): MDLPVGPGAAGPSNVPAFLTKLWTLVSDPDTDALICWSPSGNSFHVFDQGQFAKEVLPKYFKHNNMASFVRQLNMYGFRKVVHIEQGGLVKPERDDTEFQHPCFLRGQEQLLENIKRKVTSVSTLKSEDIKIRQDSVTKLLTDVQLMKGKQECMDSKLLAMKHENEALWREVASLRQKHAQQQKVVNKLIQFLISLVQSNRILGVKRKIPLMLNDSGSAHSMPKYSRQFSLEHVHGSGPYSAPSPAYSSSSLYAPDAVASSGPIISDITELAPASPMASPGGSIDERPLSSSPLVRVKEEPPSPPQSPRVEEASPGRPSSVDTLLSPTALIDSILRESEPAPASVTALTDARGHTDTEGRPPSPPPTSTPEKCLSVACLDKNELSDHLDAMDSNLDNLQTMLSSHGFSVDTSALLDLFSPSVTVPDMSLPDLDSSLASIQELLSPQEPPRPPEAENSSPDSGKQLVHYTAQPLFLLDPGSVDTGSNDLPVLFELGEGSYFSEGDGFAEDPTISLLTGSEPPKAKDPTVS
# How it was run: as §1
# SPIC = biological target: T8, SPIC (Homo sapiens, UniProt Q8N5J4 1-248); settings: protein: recombinant; tags: N-terminal GST; dsDNA, one strand shown
# T8 sequence: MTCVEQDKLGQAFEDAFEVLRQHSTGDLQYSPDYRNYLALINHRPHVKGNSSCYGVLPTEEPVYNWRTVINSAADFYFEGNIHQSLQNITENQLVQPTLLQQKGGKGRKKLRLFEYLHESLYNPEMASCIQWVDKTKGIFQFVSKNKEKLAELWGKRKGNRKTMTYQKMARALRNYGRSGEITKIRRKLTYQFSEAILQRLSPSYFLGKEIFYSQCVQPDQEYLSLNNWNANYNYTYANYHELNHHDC
# How it was run: as §1
# ELF4 = ELF4 (Homo sapiens, UniProt Q99607 1-663); settings: protein: recombinant; tags: N-terminal GST; dsDNA, one strand shown
# ELF4, sequence (Q99607 whole entry): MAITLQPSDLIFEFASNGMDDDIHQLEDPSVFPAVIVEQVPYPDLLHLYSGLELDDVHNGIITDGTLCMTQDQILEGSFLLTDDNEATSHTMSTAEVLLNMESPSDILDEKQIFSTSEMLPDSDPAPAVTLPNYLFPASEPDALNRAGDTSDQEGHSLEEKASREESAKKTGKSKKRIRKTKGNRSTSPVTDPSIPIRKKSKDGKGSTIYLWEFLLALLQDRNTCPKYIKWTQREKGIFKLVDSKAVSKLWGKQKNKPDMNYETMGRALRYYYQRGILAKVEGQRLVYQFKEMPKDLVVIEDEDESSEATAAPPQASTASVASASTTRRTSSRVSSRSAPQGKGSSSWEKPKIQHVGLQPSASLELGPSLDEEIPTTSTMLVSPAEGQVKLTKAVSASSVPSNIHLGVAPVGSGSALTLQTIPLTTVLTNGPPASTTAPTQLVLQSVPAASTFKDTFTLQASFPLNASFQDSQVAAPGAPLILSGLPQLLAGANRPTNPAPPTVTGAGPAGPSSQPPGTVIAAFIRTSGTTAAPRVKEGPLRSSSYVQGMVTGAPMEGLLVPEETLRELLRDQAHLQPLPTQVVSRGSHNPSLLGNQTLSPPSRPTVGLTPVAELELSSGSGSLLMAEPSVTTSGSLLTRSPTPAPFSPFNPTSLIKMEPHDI
# How it was run: as §1
# ELK4 = biological target: T9, ELK4 (Homo sapiens, UniProt P28324-2 1-405); settings: protein: recombinant; tags: N-terminal GST; dsDNA, one strand shown
# T9 sequence: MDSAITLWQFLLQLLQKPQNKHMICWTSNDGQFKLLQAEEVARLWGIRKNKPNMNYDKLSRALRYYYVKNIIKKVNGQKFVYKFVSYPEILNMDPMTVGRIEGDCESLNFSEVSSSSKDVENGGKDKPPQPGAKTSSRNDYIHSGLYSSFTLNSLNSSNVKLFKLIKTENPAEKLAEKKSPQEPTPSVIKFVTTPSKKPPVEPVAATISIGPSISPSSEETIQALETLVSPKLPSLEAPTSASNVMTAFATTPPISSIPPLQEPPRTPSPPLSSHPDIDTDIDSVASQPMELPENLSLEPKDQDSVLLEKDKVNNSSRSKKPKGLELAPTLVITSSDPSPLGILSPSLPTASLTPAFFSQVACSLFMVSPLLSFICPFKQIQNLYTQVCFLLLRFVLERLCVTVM
# How it was run: as §1
# ETV2 = biological target: T10, ETV2 (Homo sapiens, UniProt O00321 1-342); settings: protein: recombinant; tags: N-terminal GST; dsDNA, one strand shown
# T10 sequence: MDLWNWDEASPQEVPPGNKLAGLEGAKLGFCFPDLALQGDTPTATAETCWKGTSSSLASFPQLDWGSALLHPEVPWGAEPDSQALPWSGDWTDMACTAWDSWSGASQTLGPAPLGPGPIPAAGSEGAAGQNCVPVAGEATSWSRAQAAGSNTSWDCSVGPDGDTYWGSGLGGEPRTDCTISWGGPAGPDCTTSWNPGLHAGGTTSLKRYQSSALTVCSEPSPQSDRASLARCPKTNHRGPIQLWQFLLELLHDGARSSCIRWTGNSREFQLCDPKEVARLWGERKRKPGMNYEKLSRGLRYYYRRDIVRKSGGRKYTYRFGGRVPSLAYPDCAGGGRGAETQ
# How it was run: as §1
# ELF3 = biological target: T11, ELF3 (Homo sapiens, UniProt P78545 1-371); settings: protein: recombinant; tags: N-terminal GST; dsDNA, one strand shown
# T11 sequence: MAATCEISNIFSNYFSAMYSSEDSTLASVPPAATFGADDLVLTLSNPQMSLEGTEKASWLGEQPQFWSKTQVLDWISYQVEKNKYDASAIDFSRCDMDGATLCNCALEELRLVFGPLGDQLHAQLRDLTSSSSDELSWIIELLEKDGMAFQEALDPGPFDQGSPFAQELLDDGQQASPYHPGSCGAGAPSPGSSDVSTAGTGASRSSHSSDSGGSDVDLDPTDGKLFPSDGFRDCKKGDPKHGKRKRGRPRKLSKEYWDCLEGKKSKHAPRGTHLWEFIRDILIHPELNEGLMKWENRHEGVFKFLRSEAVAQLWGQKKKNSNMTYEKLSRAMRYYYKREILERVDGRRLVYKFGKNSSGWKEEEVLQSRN
# How it was run: as §1
# ETV1 = ETV1 (Homo sapiens, UniProt P50549 1-477); settings: protein: recombinant; tags: N-terminal GST; dsDNA, one strand shown
# ETV1, sequence (P50549 whole entry): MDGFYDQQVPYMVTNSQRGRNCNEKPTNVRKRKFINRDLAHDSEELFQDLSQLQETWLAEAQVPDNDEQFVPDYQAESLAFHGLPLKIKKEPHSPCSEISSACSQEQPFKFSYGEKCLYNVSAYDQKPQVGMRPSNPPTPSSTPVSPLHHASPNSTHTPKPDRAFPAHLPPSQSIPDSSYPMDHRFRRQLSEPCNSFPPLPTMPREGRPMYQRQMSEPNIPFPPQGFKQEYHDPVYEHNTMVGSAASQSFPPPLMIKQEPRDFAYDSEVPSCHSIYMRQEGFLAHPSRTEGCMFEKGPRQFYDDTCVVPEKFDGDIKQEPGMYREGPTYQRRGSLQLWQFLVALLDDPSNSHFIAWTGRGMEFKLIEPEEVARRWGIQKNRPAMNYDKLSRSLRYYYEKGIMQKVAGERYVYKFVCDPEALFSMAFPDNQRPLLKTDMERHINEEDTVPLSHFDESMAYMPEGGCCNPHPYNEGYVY
# How it was run: as §1
sequence,measurement,setting,value
TAGGAA,binding signal,FLI1,"1.07 fold enrichment (6-mer frequency, TF over GST control)"
same,binding signal,ELK1,"1 fold enrichment (6-mer frequency, TF over GST control)"
same,binding signal,GABPA,"1.04 fold enrichment (6-mer frequency, TF over GST control)"
same,binding signal,ERG,"1.17 fold enrichment (6-mer frequency, TF over GST control)"
same,binding signal,ELF1,"1.03 fold enrichment (6-mer frequency, TF over GST control)"
same,binding signal,EHF,"1.25 fold enrichment (6-mer frequency, TF over GST control)"
same,binding signal,SPI1,"1.23 fold enrichment (6-mer frequency, TF over GST control)"
same,binding signal,SPIB,"1.28 fold enrichment (6-mer frequency, TF over GST control)"
same,binding signal,ELK3,"1.03 fold enrichment (6-mer frequency, TF over GST control)"
same,binding signal,FEV,"1.06 fold enrichment (6-mer frequency, TF over GST control)"
same,binding signal,ETV5,"1.19 fold enrichment (6-mer frequency, TF over GST control)"
same,binding signal,HSF1,"1.11 fold enrichment (6-mer frequency, TF over GST control)"
same,binding signal,SPIC,"1.27 fold enrichment (6-mer frequency, TF over GST control)"
same,binding signal,ELF4,"1.09 fold enrichment (6-mer frequency, TF over GST control)"
same,binding signal,ELK4,"1.01 fold enrichment (6-mer frequency, TF over GST control)"
same,binding signal,ETV2,"1.2 fold enrichment (6-mer frequency, TF over GST control)"
same,binding signal,ELF3,"1.2 fold enrichment (6-mer frequency, TF over GST control)"
same,binding signal,ETV1,"1.13 fold enrichment (6-mer frequency, TF over GST control)"
